Ins promoter up = insulin promoter activators in MIN6 cells, imaging, high-content screening, mouse beta cells; MIN6 insulin promoter-GFP reporter; hits give high values; 0.3% of 190,000 active; z-score at 5 µM; AID 1625, 2009;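 active = z-score above 3 at 5 µM with at least 500 cells counted in the well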
WT yeast gro inh = growth inhibition of WT strain, primary screen, mitochondrial fusion inhibitor project, WT and mutant strains, chemical genetic; mitochondrial fusion phenotypic screen; inhibition, % at 10 µM; 2.1% of 190,000 active; AID 1362, 2008; in the data active = inhibition above about 58%; tested in S. cerevisiae
ROMK mod = ROMK potassium channel modulators, primary screen, cell-based, thallium flux, MLSMR library; ATP-sensitive inward rectifier potassium channel 1 (Homo sapiens), P48048; Tet-inducible ROMK, thallium flux fluorescence; actives lie on both sides; B-score at 10 µM; 2% of 130,000 active; AID 1918, 2009;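 active = signal ratio slope over the read window, or its plate-corrected B-score, at least 3 SD from the plate mean, either direction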;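 note: B-score of the F/F0 ratio slope over 7 to 12 s after thallium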
Target sequence (P48048 whole entry, looked up): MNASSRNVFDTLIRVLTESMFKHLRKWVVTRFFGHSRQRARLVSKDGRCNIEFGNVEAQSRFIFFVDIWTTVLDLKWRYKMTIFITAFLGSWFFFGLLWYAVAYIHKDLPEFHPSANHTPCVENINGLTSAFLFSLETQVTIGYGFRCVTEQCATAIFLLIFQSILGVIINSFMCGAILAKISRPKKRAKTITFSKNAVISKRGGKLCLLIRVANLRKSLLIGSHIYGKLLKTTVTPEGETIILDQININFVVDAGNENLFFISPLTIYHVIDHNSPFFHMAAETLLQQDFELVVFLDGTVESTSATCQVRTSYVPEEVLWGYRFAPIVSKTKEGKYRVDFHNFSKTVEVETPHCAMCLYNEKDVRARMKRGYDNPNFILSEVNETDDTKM
Insulin prom inh = inhibitors of insulin promoter-driven GFP, primary screen, imaging, TRM-6 cells (human fetal islet line), eGFP reporter, cell count; reporter expression induced with tamoxifen; inhibition, % at 2 µM; 0.9% of 130,000 active;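 active = inhibition above the mean plus 3 SD, with well images judged a real hit on visual review, cut at about 60% in these data, passing the limit was not always enough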
Cl transport mod = KCC2 cotransporter modulators, thallium flux, primary screen, cell-based, HEK293 KCC2, FluoZin-2 fluorescence, MLSMR; KCC2 cells, thallium flux FluoZin-2 fluorescence; B-score of Tl+ flux slope (higher = more flux/activation; lower = inhibition) at 10 µM; 2.2% of 190,000 active; AID 1456, 2008;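 active = thallium flux slope and its plate-corrected score both differing from the plate sample mean at a set confidence after two filtering rounds, in either direction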;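 note: slope of fluorescence scaled to starting intensity during 10 to 20 s after thallium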
Lmaj promast = Leishmania major promastigote growth inhibition, primary screen; AID 1063, 2008; Leishmania major promastigotes, resazurin fluorescence viability; inhibition, % at 10 µM; 9% of 200,000 active; in the data active = inhibition above about 50%;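 note: promastigotes grown with compound for 44 hours at 28 °C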
Large screens that a line does not name were inactive. In the library only some 12% were active in any assay of this set; here they are far more common.

CCC(C)NC(=O)c1c(N)n(CC2CCCO2)c2nc3ccccc3nc12 (configuration not stated)	Lmaj promast 67.3
Cc1ccsc1C(=O)C1CCCN(Cc2cccn2-c2ccccn2)C1 (configuration not stated)	Lmaj promast 60.8
C=CCC1(Nc2ccccc2)CC(C)N(C)CC1C (configuration not stated)	none (no result: WT yeast gro inh, ROMK mod, Insulin prom inh, Lmaj promast)
O=C(Cc1ccccc1)N1CCN(C2CCCC2)CC1	none (no result: Cl transport mod)
CC1=C(C(=O)OC(C)C)[C@]2(C(=O)N(CC(N)=O)c3ccccc32)C(C#N)=C(N)O1	none
O=C(Nc1ccc(C(F)(F)F)cc1)c1cccn(Cc2ccc3c(c2)OC(F)(F)O3)c1=O	none (no result: Ins promoter up, ROMK mod, Cl transport mod)
O=C1CN=C(c2ccccc2F)c2cc(Cl)ccc2N1	none (no result: Ins promoter up, ROMK mod)
COc1ccc2c(CN3CC=C(c4ccccc4)CC3)cc(=O)oc2c1	none (no result: ROMK mod)
O=C(COc1ccccc1)N1CCN(C2CCCC2)CC1	Lmaj promast 84.9 (no result: ROMK mod)
CCOc1ccc(Br)c(C2(O)CC(C)N(C)CC2C)c1 (configuration not stated)	Lmaj promast 83.2 (no result: ROMK mod, Insulin prom inh, Cl transport mod)
O=c1c2ccccc2nc(/C=C/c2ccc([N+](=O)[O-])o2)n1-c1ccc(O)cc1	Lmaj promast 98.5
CCC(=NCc1ccc2c(c1)OCO2)c1c(O)n(C2CCCCC2)c(=O)[nH]c1=O	WT yeast gro inh 62.5 (no result: Insulin prom inh)
Fc1ccccc1CNC1CN2CCC1CC2 (configuration not stated)	none
Cc1cc(NC(=O)C(Cl)(Cl)Cl)no1	none (no result: WT yeast gro inh, ROMK mod, Insulin prom inh, Lmaj promast)
CN1C(=O)C(Cc2cccc3ccccc23)C(=O)N(C)C1=O	none (no result: ROMK mod)
O=C(CSC1c2ccccc2-c2ccccc21)N/N=C/c1ccc(C(=O)O)cc1	none (no result: ROMK mod)
N=Cc1c(O)n(-c2cccc(Cl)c2)c(=O)[nH]c1=O	none (no result: ROMK mod, Cl transport mod)
Cc1cccc(-n2c(/C=C/c3ccc([N+](=O)[O-])o3)nc3ccccc3c2=O)c1	Lmaj promast 88.0 (no result: Insulin prom inh)
CC(C)CNP(=S)(c1ccccc1)C(C)(C)C (configuration not stated)	none (no result: WT yeast gro inh, ROMK mod, Insulin prom inh, Lmaj promast)
COc1ccc2ccc(O)c(CN3CC=C(c4ccccc4)CC3)c2c1	WT yeast gro inh 60.9 (no result: Insulin prom inh)
Cc1ccc(C(=O)C2(C)N(O)C(C)C(c3cccs3)=[N+]2[O-])cc1 (configuration not stated)	none (no result: ROMK mod, Cl transport mod)
O=[N+]([O-])c1ccc(NCc2ccccc2)c2nonc12	Ins promoter up 13.4 (no result: ROMK mod, Insulin prom inh)
CCc1c(C)nc(N)nc1N1N=C1SCCOc1ccccc1	none (no result: Insulin prom inh)
O=C1C2CCN(CC2)[C@@H]1Cc1ccc2ccccc2c1O	Lmaj promast 99.2
Clc1ccccc1CN1CCN(c2ccccc2Cl)CC1	WT yeast gro inh 70.3 (no result: Ins promoter up)
C#CCN(C)[C@H](C)Cc1ccccc1	none (no result: ROMK mod, Insulin prom inh, Lmaj promast)
CCC(C)NC(=O)c1c(N)n(Cc2ccc3c(c2)OCO3)c2nc3ccccc3nc12 (configuration not stated)	Lmaj promast 65.2 (no result: Ins promoter up, Cl transport mod)
c1ccc(CC(NCc2ccco2)c2ccccc2)cc1 (configuration not stated)	none
CCC(=NCCO)c1c(O)n(C2CCCCC2)c(=O)[nH]c1=O	none (no result: ROMK mod, Cl transport mod)
CCOC(=O)c1cc(C)sc1/N=C/C1C(=O)NC(=S)NC1=O	none (no result: Insulin prom inh)
O=c1[nH]c(=O)n(C2CCCCCC2)c(O)c1C=NCCCN1CCOCC1	Lmaj promast 88.5 (no result: ROMK mod)
O=[N+]([O-])c1cccc(CN2CCN(Cc3ccc(Br)cc3)CC2)c1	Lmaj promast 86.7 (no result: Insulin prom inh)
O=C(COc1ccc(Br)cc1)N1CCN(Cc2ccncc2)CC1	none (no result: ROMK mod, Insulin prom inh, Cl transport mod)
CCc1ccc(CN2CCN(Cc3ccc(SC)cc3)CC2)cc1	Lmaj promast 89.3 (no result: ROMK mod)
CN1CC(C(=O)c2ccccc2)C(C(=O)c2ccccc2)C1 (configuration not stated)	none (no result: Insulin prom inh)
Cc1ccc(C2(O)CC(C)N(C)CC2C)cc1 (configuration not stated)	Lmaj promast 87.7 (no result: ROMK mod)
CCCCNC(=S)N1CCn2cccc2C1c1cccnc1 (configuration not stated)	Lmaj promast 92.3
O=c1c2ccccc2nc(/C=C/c2ccc(O)cc2)n1-c1ccccc1O	none (no result: WT yeast gro inh, ROMK mod, Insulin prom inh, Lmaj promast)
CC1CN(C)C(C)(C)CC1(O)c1ccccc1 (configuration not stated)	Lmaj promast 57.1 (no result: Insulin prom inh, Cl transport mod)
S=C1CN=C(c2ccccc2Cl)c2cc(Cl)ccc2N1	Cl transport mod 5.84
CSc1ccc(CN2CCN(C(=O)COc3ccc(C)cc3)CC2)cc1	Lmaj promast 87.1
CCC(=Nc1ccccc1NC(C)=O)c1c(O)n(C)c(=O)n(C)c1=O	none (no result: ROMK mod)
COc1ccccc1OCC#CCN1CCCC(C)C1 (configuration not stated)	none (no result: Insulin prom inh)
N#Cc1ccc(/C=C/C(=O)O)cc1	none (no result: WT yeast gro inh, ROMK mod, Insulin prom inh, Lmaj promast)
